Most compounds without a hit are left out; they make up all but 4.5% or so of the library.
GBA activity: Glucocerebrosidase; Lysosomal acid glucosylceramidase (Homo sapiens), P04062; 48,000 compounds, 1.1% hits; Potency, µM; purified enzyme, resorufin glucoside fluorescence (screen aimed at inhibitors), 20 min; in the data active means potency below about 15 µM; inconclusive means mostly about 16 µM to 33 µM;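 further: potency means the concentration at half of the fitted maximal effect; the screen sought inhibitors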
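Compounds titrated against 0.2 nM normal enzyme, 30 uM resorufin beta-D-glucopyranoside substrate, citrate/phosphate buffer with taurocholate and tween-20, pH 5.9. Reaction ran 20 min at room temperature; fluorescence (Ex 548/Em 600) gave AC50.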
ERK AVP inh: qHTS Assay for Inhibitors of the ERK Signaling Pathway using a Homogeneous Screening Assay; 72,000 compounds, 0.99% hits; Potency, µM (doses to about 57.5 µM), inactives show at the highest dose activity, negative = inhibition, hits mostly inhibitors; HEK293-V1b, vasopressin-stimulated pERK AlphaScreen; further: potency means the concentration at half of the fitted maximal effect; on the % scale 0 is the no-effect control and ±100 the full control effect; nearly all actives have a fitted effect of over 55% in size
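V1b-HEK293 cells; cpd 30 min 37C; 25 nM vasopressin 5 min; lyse 10 min; AlphaScreen beads 5 hr RT. Normalized to DMSO basal and 25 nM vasopressin; AC50 by Hill fit.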
TSHR ag: qHTS Assay for Agonists of the Thyroid Stimulating Hormone Receptor | HEK293-CNG-TSHR cells (CNG channel as cAMP sensor), membrane potential dye, cAMP | 73,000 compounds, 0.48% hits | Potency, µM (series often up to 57.1 µM), for inactives: top-dose activation, hits mostly activators | Thyrotropin receptor (Homo sapiens), P16473; active means well fitted activation curve with a large enough effect in the main read-out, with a control signal flat, not every such curve was filed as active; inconclusive means small, poorly fitted or top-dose-only effect, or a change in a side signal; inactive means no such curve, though single readings can be large or run the other way; % of control where 0% means no effect;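 further: the control signal comes from parental cells without the receptor; potency means the concentration at half of the fitted maximal effect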
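HEK 293 cells stably expressing TSHR and a modified CNG channel, with CNG-only parental cells as counterscreen, were preloaded 60 min at room temperature with membrane potential dye containing 100 uM RO 20-1724. Compound exposure was 30 min, and depolarization was read as fluorescence at 590 nm.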
HEK293 cAMP cs: qHTS Assay for Agonists of the Thyroid Stimulating Hormone Receptor: Activators of Intracellular cAMP Concentrations in Parental HEK 293; parental HEK293 CNG cAMP sensor, membrane potential fluorescence; Potency, µM (highest dose often 57.1 µM), without a hit: top-dose activation, actives largely listed as activators; 73,000 compounds, 2.5% hits; further: potency means the concentration at half of the fitted maximal effect; % of control where 0% means no effect; nearly all actives have a fitted effect of over 55% in size
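Parental HEK 293 cells stably expressing a cAMP-gated CNG channel were loaded with membrane potential dye containing 100 uM RO 20-1724 for 60 min. Compound added for 30 min; depolarization read as fluorescence intensity at 590 nm.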
Caspase-1 inhib: qHTS Assay for Allosteric/Competitive Inhibitors of Caspase-1; P29466; Caspase-1 enzyme, Ac-WEHD-AFC fluorogenic rate; Potency, µM (series often up to 57.5 µM), without a hit: at the top dose activity change, negative = inhibition, hits mostly inhibitors; 75,000 compounds, 0.03% hits;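 further: potency means the concentration at half of the fitted maximal effect; plate controls were vehicle for no effect and no substrate for full effect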
Caspase-7 inhib: qHTS Assay for Allosteric/Competitive Inhibitors of Caspase-7. P55210. recombinant caspase-7, Ac-DEVD-AFC fluorescence rate. Potency, µM (top dose mostly 57.5 µM), for inactives: top-dose activity change, negative = inhibition, most hits filed as inhibitors. 75,000 compounds, 0.02% hits. AID 889, 2007; active means well fitted inhibition curve with a large enough effect in the main read-out, with a control signal flat, not every such curve was filed as active; inconclusive means small, poorly fitted or top-dose-only effect, or a change in a side signal; further: potency means the concentration at half of the fitted maximal effect; % of control where 0% means no effect
parental cAMP: Confirmation Concentration-Response Assay for Agonists of the Thyroid Stimulating Hormone Receptor: Activators of Intracellular cAMP Concentrations in Parental HEK 293. activity change, negative = inhibition, % at 32.9 µM. shares compounds with TSHR ag. parental HEK293 CNG biosensor, cAMP membrane potential fluorescence. 150 tested, under 10 active
Numbers without * were called inactive; ? = inconclusive; / = not tested or not shown; [ ] = dose if it differs, or a comment. Unless noted, the call rests on the fitted dose curve; in most records, active means well fitted curve in the direction sought with a large enough effect; inconclusive means small, poorly fitted or top-dose-only effect, or another doubt; inactive means no such curve, though single readings can be large; an effect the other way counts as inactive or inconclusive.

SMILES | GBA activity | ERK AVP inh | TSHR ag | HEK293 cAMP cs | Caspase-1 inhib | Caspase-7 inhib | others
CN1CCN(c2ccc([N+](=O)[O-])c3[nH]o[n+](=O)c23)CC1 | / | ? | / | 0%[11.4 µM] | -1%[11.5 µM] | 0%[11.5 µM]
O=C(O)[C@@H](O)[C@@H](O)[C@@H]1[O][Sb][O][C@@H]1CO | / | 0%[11.5 µM] | / | -5%[11.4 µM] | 2%[11.5 µM] | -2%[11.5 µM]
CCn1c(C)c(C(=O)O)c2cc(OC)ccc21 | >77 | -4% | 0% | -7% | -1% | -2% | parental cAMP=6[25.6 µM]
N[C@@H]1CCc2cc(O)c(O)cc2C1 | / | -16% | 1% | 4% | -1% | 3%
CC(C)(C)NCc1cccn1-c1sc2c(c1C#N)CCCC2 | / | 9% | ? | 25µM* | 0% | 0%
CC(C)(O)[C@H]1[C@H]2OC(=O)[C@@H]1[C@]1(O)C[C@H]3O[C@]34C(=O)O[C@H]2[C@]14C (tested in a mixture with another compound) | / | 8% | 9% | 5% | -7% | 0%
Cc1nn(-c2ccccc2)c2c1C(c1ccc3c(c1)OCO3)SCC(=O)N2 (centres undefined) | >77 | -27% | 10µM* | 13% | -1% | 1%
C=C1C/C(=C\C)C(=O)O[C@@H]2CCN3CC=C(COC(=O)[C@]1(C)O)[C@H]23 | / | / | -1% | 3% | / | /
Oc1cc(Cl)c(Cl)cc1Cl | / | 10% | / | 14% | 1% | 1%
Oc1cc(Cl)c(Cl)c(Cl)c1Cl | / | -7% | ? | 40µM* | 1% | -1%
CCC(=NCC1CCCO1)c1c(O)n(Cc2ccccc2)c(=O)[nH]c1=O (centres undefined) | >77 | -22% | 1% | 4% | -1% | 0% | parental cAMP=6[25.6 µM]
O=C(Oc1ccccc1)N1CCC2(CC1)CN(C(c1ccccc1)c1ccccc1)C2 | / | -11% | ? | 32µM* | -6% | -2%
Nc1c(C(=O)NCCN2CCOCC2)c2nc3ccccc3nc2n1Cc1ccco1 | >77 | 16µM* | -1% | 21% | / | ?
C=CCN1C[C@@H](C)N([C@H](c2ccc(C(=O)N(CC)CC)cc2)c2cccc(OC)c2)C[C@H]1C | / | -1% | 6% | 14% | -2% | 1%
O=S(=O)(c1ccccc1)N1CN2CCN(C2)C1 | 14* | 15% | -4% | -1% | -1% | 7%
CCCCNC(=O)n1c(NC(=O)OC)nc2ccccc21 | / | 8% | ? | ? | -2% | -1%
C[N+]1(C)CCc2cc3c(cc2[C@@H]1[C@@H]1OC(=O)c2c1ccc1c2OCO1)OCO3 | / | -1% | -3% | 8% | -9% | -18%
CCNC(=O)C1OC(n2cnc3c(N)ncnc32)C(O)C1O (centres undefined) | / | / | ? | 0.63µM* | -5% | -1%
C[C@H](N)c1cccc(Cl)c1Cl | / | 4% | 2% | 8% | 3% | -1%
CC(C)c1nccn1Cc1ccc(Cl)cc1Cl | / | 8%[11.5 µM] | ? | 3.2µM* | 1%[11.5 µM] | 4%[11.5 µM]
COC(=O)[C@H](N)CCCN=C(N)N[N+](=O)[O-] | / | 0% | 7% | 11% | 0% | 0%
CCN(CC)c1ncnc2c1ncn2[C@@H]1O[C@@H](COP(=O)(O)OP(=O)(O)C(Br)(Br)P(=O)(O)O)[C@H](O)[C@H]1O | / | -15% | 2% | 1% | -2% | -1%
O=C(Nc1ccccn1)NC12CC3CC(CC(C3)C1)C2 | >77 | 36% | 20µM* | 26% | -3% | -8% | parental cAMP=-9
Cn1nc(-c2ccc(OCC(=O)N3CCN(Cc4ccccc4)CC3)cc2)c2ccccc2c1=O | / | 32µM* | ? | ? | 0% | -2%
O=C1OC(=O)c2c(Cl)c(Cl)c(Cl)c(Cl)c21 | / | -5% | ? | 40µM* | -4% | 1%
SMILES | GBA activity | ERK AVP inh | TSHR ag | HEK293 cAMP cs | Caspase-1 inhib | Caspase-7 inhib | others
CCCCn1c(C)c(C(=O)OCC)c2c(CN3CCOCC3)c(O)ccc21 | / | 2% | ? | 6.3µM* | -1% | 0%
Cn1cccc1CN1CCN(C(=O)COc2ccccc2)CC1 | / | / | 8% | -3% | 1% | -3%
O=C(c1ccco1)N1CCN(Cc2ccccc2C(F)(F)F)CC1 | / | -17% | ? | 4µM* | 0% | 1%
N#CC(C#N)=NNc1ccc(OC(F)(F)F)cc1 | / | 26% | ? | 0.63µM* | -12% | -7%
CN(c1ccccc1)S(=O)(=O)c1cccc(C(=O)N2CCN(c3ccccn3)CC2)c1 | >77 | 25µM* | ? | 16µM* | 0% | -3%
C=C[C@@H]1C[C@@]1(C)[C@@H](NP(=O)(c1ccccc1)c1ccccc1)c1ccccc1 | / | -6% | ? | 5µM* | -1% | -3%
COC1=C[C@H]2[C@@H]3Cc4ccc(OC)c(O)c4[C@@]2(CCN3C)CC1=O | / | / | 11% | 1% | / | /
CNc1ccc2oc(C[C@@H]3O[C@@]4(CC[C@H]3C)O[C@@H]([C@@H](C)C(=O)c3ccc[nH]3)[C@@H](C)C[C@H]4C)nc2c1C(=O)O | / | / | 16% | 12% | / | /
O=C(O)[C@H]1[C@H](C(=O)O)[C@H]2CC[C@@H]1O2 | / | 10% | -77% | 5% | 2% | 1%
O=c1cccc2n1C[C@H]1C[C@@H]2CN(CCO)C1 | / | / | 0% | -1% | / | /
CCOC(=O)c1c(C)n(COCCO)c2ccc(O)cc12 | >77 | -3% | -1% | -3% | -2% | 0%
Cn1ncnc2c(=O)n(C)c(=O)nc1-2 | >77 | 19% | ? | ? | 13µM* | ?
N[C@H](Cn1cc(I)c(=O)[nH]c1=O)C(=O)O | / | / | 2% | 6% | / | /
Oc1c(Cl)c(Cl)cc(Cl)c1Cl | / | 6% | ? | 40µM* | ? | -2%
CSc1nc2ccccc2n1C(=O)Oc1ccccc1 | >77 | ? | ? | 25µM* | -1% | 0%
O=C1C2CC=CCC2C(=O)N1SC(Cl)(Cl)Cl (centres undefined) | / | 16µM* | ? | -44% | -5% | 0%

From PubChem BioAssay
